FBA Mtb inh – Mtb fructose-bisphosphate aldolase inhibition; P9WQA3; purified M. tuberculosis FBA, fluorescence read-out; inhibition, % at 1 µM; 360,000 compounds, 2.3% hits; AID 588726;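 also: 0% = vehicle and 100% = reference inhibitor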
Target sequence (P9WQA3 whole entry, looked up): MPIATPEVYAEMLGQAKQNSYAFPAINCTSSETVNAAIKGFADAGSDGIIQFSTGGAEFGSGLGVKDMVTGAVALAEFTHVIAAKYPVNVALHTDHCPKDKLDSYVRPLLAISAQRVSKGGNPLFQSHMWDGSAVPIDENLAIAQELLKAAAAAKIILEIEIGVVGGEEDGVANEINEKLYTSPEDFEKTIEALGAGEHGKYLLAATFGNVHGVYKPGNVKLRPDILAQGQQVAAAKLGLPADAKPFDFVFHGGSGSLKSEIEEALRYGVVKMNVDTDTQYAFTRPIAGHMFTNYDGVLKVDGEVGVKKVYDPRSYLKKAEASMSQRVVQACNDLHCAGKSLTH
CCHF vOTU inh – blocks the CCHF virus ovarian tumor domain protease | inhibition, % at 11.5 µM | 370,000 compounds, 0.55% hits | CCHFV vOTU protease, Pep-AMC fluorescence; in the data active = inhibition above about 30%; also: 0% = vehicle wells with enzyme and 100% = no enzyme wells
RecA intein inh – Mtb RecA intein splicing inhibition | P9WHJ3 | cell-free RecA intein splicing, fluorescence | inhibition, % (no concentration beside the values) | 290,000 compounds, 0.75% hits | AID 2221; in the data active = inhibition above about 30%;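 also: 0% = vehicle wells and 100% = reference inhibitor control wells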
GDH-TPI counter-1 – counter-screen for M. tuberculosis FBA inhibitors: GDH-TPI coupled enzymes | 360,000 compounds, 1.2% hits | inhibition, % at 4.8 µM | GDH-TPI coupled enzyme counterscreen, NADH absorbance | AID 588335; in the data active = inhibition above about 30%;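 also: 0% = DMSO wells and 100% = wells lacking the enzyme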
SARS 3CLpro inh – SARS-CoV 3CLpro protease inhibition. 290,000 compounds, 0.14% hits. inhibition, % at 6 µM. recombinant SARS-CoV 3CLpro, quenched FRET peptide cleavage; in the data active = inhibition above about 12%
DUSP3 inh – DUSP3 (human) phosphatase inhibition. 290,000 compounds, 0.52% hits. P51452. inhibition, % at 13.3 µM. recombinant VHR phosphatase, pNPP absorbance; in the data active = inhibition above about 50%
Target sequence (P51452 whole entry, looked up): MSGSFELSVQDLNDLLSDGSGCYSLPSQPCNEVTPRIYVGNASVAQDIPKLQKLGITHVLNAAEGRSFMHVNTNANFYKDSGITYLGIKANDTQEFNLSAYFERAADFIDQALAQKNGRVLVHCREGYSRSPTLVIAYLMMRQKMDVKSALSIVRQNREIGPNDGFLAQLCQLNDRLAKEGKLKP
Mtb FBA inh conf – Mtb FBA inhibition, confirmed | shares compounds with FBA Mtb inh | purified M. tuberculosis FBA, fluorescence read-out | inhibition, % at 1 µM | 5,600 compounds, 78% hits | AID 651616;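 also: 0% = vehicle wells and 100% = reference inhibitor wells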
GDH-TPI counter-2 – counter-screen for M. tuberculosis FBA inhibitors: GDH-TPI coupled enzyme inhibition; shares compounds with FBA Mtb inh; GDH-TPI coupled enzyme counterscreen, fluorescence; inhibition, % at 1 µM; 5,600 compounds, 81% hits; in the data active = inhibition above about 10%
Starred values were filed as active, the others as inactive; i = inactive; nt = not tested or not shown; + = active, no number. In the library only some 4.7% were active in any assay of this set; here they are far more common. Rule as the data show it, unless noted: active = inhibition above about 27%; inactive = the rest.

SMILES | FBA Mtb inh | CCHF vOTU inh | RecA intein inh | GDH-TPI counter-1 | SARS 3CLpro inh | DUSP3 inh | Mtb FBA inh conf | GDH-TPI counter-2
Cc1ccc(-c2nc3c(c(=O)[nH]c(=O)n3Cc3ccccc3)n2C)s1 | nt | nt | 1.3 | nt | -5.2 | 13.6 | nt | nt
CC(C)CNC(=O)c1cc2nc(C3CC3)cc(C(F)(F)F)n2n1 | 79.0* | -0.1 | 0.6 | 12.7 | -4.3 | nt | 62.0* | 60.7*
O=C(NC1CCCCC1)C1CCN(C(=O)NCc2ccccc2)CC1 | -1.2 | 4.6 | 0.5 | 7.3 | -1.6 | 21.3 | nt | nt
Cc1cc(N2CC(C)OC(C)C2)n2cc(-c3ccccc3)nc2n1 (configuration not stated) | 62.9* | -34.1 | 0.1 | 6.3 | -0.5 | 5.8 | + | +
c1ccc(Nc2c(-c3ccco3)nc3ccccn23)cc1 | 110.7* | -81.0 | -3.4 | 12.3 | -2.6 | -6.7 | 99.4* | 71.0*
Cc1ccc(S(=O)(=O)Nc2nc3ccccc3nc2NCC2CCCO2)c(C)c1 (configuration not stated) | 29.5* | -20.0 | -1.4 | 15.5 | 2.9 | 1.5 | 108.1* | 91.7*
Nc1sc(-c2ccccc2)cc1C(=O)N1CCN(c2ccccc2)CC1 | nt | 4.2 | nt | nt | nt | nt | nt | nt
COC(=O)[C@]12C[C@H](CC(=O)NCc3cccc(C(F)(F)F)c3)C(=O)N(Cc3ccco3)C1=C[C@H](COCc1ccccc1)O[C@@H]2C | nt | 15.0 | nt | nt | nt | nt | nt | nt
CCOC(=O)c1nn(-c2ccc(Cl)cc2)c2nc(-c3ccc(C)cc3)c(C#N)c(=O)n12 | 6.0 | -11.7 | -3.1 | 5.6 | -0.5 | 8.5 | nt | nt
COc1cccc(-n2cnc3scc(-c4cccs4)c3c2=O)c1 | 6.1 | 4.6 | 6.1 | 4.2 | 4.0 | 2.6 | nt | nt
COc1ccc(-n2cc(CNC3CCN(C)CC3)c(-c3cccc(F)c3)n2)cc1 | 63.5* | 7.1 | 0.3 | 13.4 | 5.1 | 8.4 | 189.5* | 161.8*
CCOC(=O)c1cc(-c2ccc(C)cc2)nc2nc(SC)[nH]c(=O)c12 | 39.9* | -22.4 | 0.3 | 30.4 | 1.6 | -3.6 | 150.6* | 158.8*
C=CCNC(=S)N1CCN(Cc2ccc3c(c2)OCO3)CC1 | -3.1 | -8.1 | -7.3 | 7.0 | 4.4 | -7.8 | nt | nt
CCOC(=O)Nc1c2ccccc2nc2ccccc12 | 94.9* | -119.8 | -103.5 | 11.6 | -0.4 | 1.1 | 114.0* | 77.4*
CCOC(=O)NN1C(=O)c2ccccc2NC1c1ccccc1 (configuration not stated) | 39.5* | -55.6 | -13.0 | 7.8 | 0.9 | 4.1 | + | +
CCOC(=O)c1nn(-c2ccc(OCC)cc2)c2nc(CC(C)C)c(C#N)c(=O)n12 | 104.0* | 4.3 | -3.4 | -0.6 | -0.8 | 4.4 | -7.0 | -6.0
C/C(=N\Nc1ccccn1)c1ccc(S(=O)(=O)NCc2ccco2)cc1 | -0.1 | 14.7 | -2.1 | 28.1 | -1.3 | -1.2 | nt | nt
Nc1c2ccccc2nc2ccccc12 | 63.4* | -103.2 | i | 5.8 | -2.4 | 20.1 | 72.5* | 47.7*
Cc1cc(Nc2cccc([N+](=O)[O-])c2)c2cccc(C)c2n1 | 0.4 | 0.9 | nt | 16.1 | 4.6 | 25.0 | nt | nt
COc1cc(/C=N/NC(=O)C(N)=O)cc(OC)c1O | 50.9* | 14.8 | -10.1 | 13.7 | -1.8 | 21.6 | + | +
O=S1(=O)CCN2C=C(Br)C=C(Br)C2=N1 | 28.5* | -22.5 | -0.1 | 29.6 | -2.4 | 10.0 | 133.1* | 104.9*
Cc1cccc(NC(=O)CNC(=O)COc2ccc(-c3ccc(C#N)cc3)cc2)c1C | 28.8* | -10.4 | -3.1 | 10.0 | -3.9 | 4.4 | 100.6* | 79.8*
O=C(COC(=O)c1ccccc1NCCO)NCCC1=CCCCC1 | 62.6* | -65.5 | -4.0 | 2.8 | nt | nt | 174.9* | 130.4*
CCc1cc(=O)oc2cc(OC3CCCCC3=O)ccc12 (configuration not stated) | 53.2* | -37.1 | 0.5 | 7.1 | 0.4 | 23.3 | 191.9* | 163.6*
CN(Cc1ccccc1)C(=O)OCc1cn(Cc2cccc(F)c2)nn1 | nt | 1.7 | nt | nt | nt | nt | nt | nt
SMILES | FBA Mtb inh | CCHF vOTU inh | RecA intein inh | GDH-TPI counter-1 | SARS 3CLpro inh | DUSP3 inh | Mtb FBA inh conf | GDH-TPI counter-2
O=S1(=O)CCSC[C@@H](CN2CCN(c3ccccc3)CC2)N1 | nt | 11.7 | nt | nt | nt | nt | nt | nt
Cc1cnc(N)c2c(=O)oc3ccccc3c12 | 60.5* | -59.7 | -1.4 | 0.5 | -2.5 | 12.8 | + | +
CCCCOc1ccc(NC(=S)Nc2cc(C)nc(SCCCC)n2)cc1 | 4.1 | 16.2 | -0.8 | 1.1 | -1.2 | -6.1 | nt | nt
CCN1C(=O)[C@H]2[C@@H](c3ccc(-c4ccc(OC)cc4)cc3)N3CCC[C@@]3(C(=O)OC)[C@H]2C1=O | 20.7 | 8.2 | 4.1 | 4.5 | nt | nt | nt | nt
C/C=C(/C)C(=O)O[C@@H]1c2c(ccc3ccc(=O)oc23)O[C@@H]1C(C)(C)OC(=O)/C(C)=C\C | 11.4 | 4.8 | 4.4 | 6.7 | -1.7 | -3.0 | nt | nt
CC1(C)Oc2ccc3ccc(=O)oc3c2[C@H](O)[C@H]1O | 57.6* | -20.7 | nt | 17.9 | nt | nt | 68.9* | 58.5*
CC(C)c1ccc(C(O)P(=O)(OC2CCCCC2)OC2CCCCC2)cc1 (configuration not stated) | -0.9 | 21.8 | 4.3 | -8.6 | 1.9 | 25.3 | nt | nt
CCOC(=O)C(C)Sc1nc(-c2ccco2)cc(C(F)(F)F)c1C#N (configuration not stated) | 29.1* | -37.8 | 9.4 | 2.8 | -1.9 | -6.6 | 123.9* | 95.0*
Cc1cc(OCC(=O)Nc2ccc(CN3CCOCC3)cc2)c2c(C)c(C)c(=O)oc2c1 | 70.6* | 4.5 | -2.1 | 2.5 | -3.6 | 12.3 | + | +
CCCCN(CC)CCNC(=O)c1cc2c(=O)[nH]c3ccc(C)cc3c2s1 | 35.8* | -73.2 | -0.4 | 14.0 | -8.6 | 48.7 | 58.5* | 45.7*
FC(F)(F)c1ccc(-c2cccc3c2C2CC3CCN2C(=S)NCCc2ccccc2)cc1 (configuration not stated) | -0.9 | -0.1 | nt | nt | nt | nt | nt | nt
CCCC[C@@H]1Cc2[nH][nH]c(=O)c2[C@H](c2ccc(C(C)C)cc2)O1 | nt | 10.3 | nt | nt | nt | nt | nt | nt
CCN1C(=O)CS/C1=N\S(=O)(=O)c1ccc(C)cc1 | 47.0* | -8.2 | 0.3 | 4.4 | -2.4 | -15.7 | 76.9* | 79.3*
CCOC(=O)c1sc2nc(C)nc(Nc3ccccc3)c2c1C | 1.9 | 3.6 | 0.2 | -0.6 | 2.9 | 4.0 | nt | nt
COC(=O)Cc1c(C)c2ccc(OC3CCCCC3=O)c(C)c2oc1=O (configuration not stated) | 108.0* | -51.7 | 1.3 | 5.1 | 1.3 | -32.3 | 24.1 | 17.0*
COc1ccc(NC(=O)CC2C(=O)N(C)C(=S)N2Cc2ccc3c(c2)OCO3)cc1 (configuration not stated) | 80.1* | -1.4 | -0.7 | 4.8 | 1.9 | -0.5 | 39.3* | 33.0*
CCNC(=O)C1CCCN(C(=O)c2ccc(F)c(Cl)c2)CC1 (configuration not stated) | -2.8 | -1.9 | nt | 0.4 | nt | nt | nt | nt

From PubChem
